Pf apPOL inh: Pf-apPOL DNA polymerase inhibition | AID 1794808 | Recombinant Pf-apPOL, molecular beacon fluorescence, 1.5 h | inhibition, % at 10 µM | 210,000 compounds, 0.25% hits
mHTT-CaM PPI inh: mHTT-calmodulin interaction abrogation. P42858. AlphaScreen His-mHTT/GST-CaM binding, luminescence. inhibition, % at 15 µM. 190,000 compounds, 3.6% hits;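 also: 0% = both proteins with DMSO and 100% = one protein alone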
* marks the source's active call; other numbers are inactive results; i = inactive; nt = no result given; + = active, no number. An excerpt weighted towards active compounds, which were near 3.5% of everything screened. Rule as the data show it: active = inhibition above about 50%; inactive = the rest.

SMILES | Pf apPOL inh | mHTT-CaM PPI inh
Cc1cccc(-n2cc(C3CCN(C(=O)C4CCCC4)CC3)cn2)c1 | -3 | -10
N#CC1=C(N)Oc2n[nH]c(-c3ccccn3)c2C1c1ccc(F)cc1 (stereo unspecified) | 5 | 65*
Cc1noc(C2CN(CC(=O)Nc3cccnc3)C2)n1 | -2 | -20
CCOc1ccc(CCNC(=O)c2cc3cc4ccc(OC)cc4nc3o2)cc1OCC | -2 | 4
COc1cccc(CNC(=O)c2c[nH]n3c(=O)c(Cc4ccccc4F)c(C)nc23)c1 | -15 | 72*
Cn1nc(-c2nc(-c3ccccc3)no2)c2c1CCN(C(=O)CSc1ccccc1)C2 | -8 | -2
O=C1OC(c2ccc(Cl)cc2)=C/C1=C\c1ccc(Br)o1 | 4 | 5
C[C@H](c1ccccc1)N1C[C@@H](COCc2ccccc2)Oc2cc(N3CC[C@H](O)C3)ccc2S1(=O)=O | -2 | 78*
Cc1ccc(-c2csc(=Nc3ccccc3)n2CCCN(C)C)cc1 | 4 | 73*
Cc1cc(C(=O)O[C@H]2[C@H](Cc3ccccc3)NS(=O)(=O)[C@H]3C[C@@H]4C=C[C@]23O4)ccc1[N+](=O)[O-] | -8 | 17
Cc1ccccc1CNC(=O)C1=C2CCCN2c2ccccc2S1(=O)=O | 1 | -2
Cc1oc(C2CCN(C(=O)c3ccc(C(F)(F)F)cc3)CC2)nc1C(=O)N1CCCC1 | -3 | 51*
N#CC1=C(N)OC2=C(C(=O)CC(c3ccccc3)C2)C1c1ccsc1 (stereo unspecified) | 1 | 6
Cc1ccc(N2CCN(C(=O)C3CCCC3)C(C)C2=O)c(C)c1 (stereo unspecified) | 0 | 1
O=C(CCSCc1ccccc1F)NCc1ccc(F)cc1Cl | -4 | -24
CC1=C(C(=O)NCCCN2CCN(c3ccccc3F)CC2)C2(CCCCC2)OC1=O | -5 | 2
Cc1[nH]c2ccccc2c1C(c1ccco1)c1c(C)[nH]c2ccccc12 | -4 | 55*
Cc1[nH]c2ccccc2c1C(Nc1ccccc1F)c1ccccn1 (stereo unspecified) | -13 | 24
O=C(O)CC(CC(=O)Nc1ccc(C(=O)O)cc1)c1ccccc1 (stereo unspecified) | 94* | -5
COc1ccc(C(CCN2CCCCC2)c2c(O)cc(OC)cc2OC)cc1 (stereo unspecified) | -8 | -1
O=C1CSC(c2ccc3c(c2)OCO3)N1c1ccc(Oc2ccccc2)cc1 (stereo unspecified) | -1 | 100*
Cn1c(N2CCC(C(=O)NCc3cccs3)CC2)cc(=O)n(C)c1=O | -2 | 40
COc1cccc(C2=CC(c3cc(OC)c(OC)c(OC)c3)n3ncnc3N2)c1 (stereo unspecified) | 14 | 28
COc1ccccc1-c1nc(C2CCN(C(=O)c3cc4ccccc4[nH]3)CC2)no1 | 5 | 100*
CCCCC[C@@H](C)N1C[C@H](COCc2ccccc2)Oc2cc(N3CC[C@@H](O)C3)ccc2S1(=O)=O | -8 | 58*
SMILES | Pf apPOL inh | mHTT-CaM PPI inh
COCCNC(=O)C1(C)CCC(=O)N1CCc1cccs1 (stereo unspecified) | -1 | -5
COc1ccc(Br)cc1C1Nc2ccc3ncccc3c2C2=C1C(=O)CC(C)(C)C2 (stereo unspecified) | 6 | 53*
CCC(=O)Nc1nnc(N=Cc2ccc(Br)s2)s1 | -2 | 1
CC(=O)N1CCC2(CC1)N=C(c1ccc3c(c1)OCO3)CC(c1cc(Cl)ccc1O)N2 (stereo unspecified) | 1 | 79*
Cc1ccc(-c2nc(C(=O)NCCc3ccc(Cl)cc3)cs2)n1C | -3 | 24
Cc1ccc(C2=C(c3ccccc3)C(=O)C(c3ccccc3)=C2c2ccc(Cl)cc2)cc1 | -4 | nt
OC(CSCc1cccc(C(F)(F)F)c1)C(O)CSCc1cccc(C(F)(F)F)c1 (stereo unspecified) | nt | 100*
COC(=O)CNC(=O)N1CCC2(CC1)Nc1ccccc1-n1cccc12 | 0 | 47
COc1ccc(-n2cnc3cc(N=Cc4ccc([N+](=O)[O-])cc4)ccc32)cc1 | -7 | 4
COc1cccc(-c2nc(C3CCN(C(=O)C4COc5ccccc5O4)CC3)no2)c1 (stereo unspecified) | 1 | 87*
O=C(Cn1cnc2c(-c3ccc(F)cc3)csc2c1=O)NCc1ccccc1 | -2 | -9
COc1ccc(/C=C/C(=O)Nc2ccc(-n3nncc3C(C)(C)C)cc2)cc1OC | -5 | 9
Cc1ccc(Oc2cccc(NC(=O)Nc3cccc(C(F)(F)F)c3)c2)nn1 | -8 | 2
O=C(Nc1ccc(S(=O)(=O)Nc2nccs2)cc1)c1ccc(NC(=O)C(F)(F)F)cc1 | 0 | 7
COc1ccccc1CC(=O)c1ccc(O)c(CN2CCCC(C)C2)c1O (stereo unspecified) | -21 | 9
CCn1ccc(C(=O)N2CCCC3(C2)Nc2ccccc2NC3=NCc2ccccc2)n1 (stereo unspecified) | -6 | 16
Cc1ccc(-c2csc3c(=O)n(CCC(C)C)cnc23)cc1 | -3 | -39
O=C1Nc2ccc(Cl)cc2/C1=C/c1ccccc1F | 7 | 19
Cc1cccc(OCC(=O)N2CCc3c(c(-c4nc(-c5ccc(F)cc5)no4)nn3C)C2)c1 | -7 | -2
COCCCNC(=O)c1cnn2c(C)c(Cc3cc(C)ccc3C)c(C)nc12 | -11 | 42
Cn1c(C(=O)NC2CC2)cc2c1CCN(Cc1cccc(F)c1)C2 | -4 | 26
NC(=O)N/N=C/c1ccc(N)o1 | nt | i
CC(C)c1ccc(-n2ccnc(NC(=O)c3ccccn3)c2=O)cc1 | -22 | 91*
Nc1nc2n(n1)C(c1ccc(Cl)cc1)CC(c1ccccc1)N2 (stereo unspecified) | -7 | 8
